In PubChem BioAssay (NCI):
This is part of a sample that, as a whole, favours compounds with a hit. Of some 83,000 tested, about 20% had one in any assay.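 Single-concentration screen, 48 h exposure, 96-well plates. Endpoint: percent growth. Below 10 = active.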 Values without a mark were called inactive. Calls of active or inactive are those of the source.

Experiments:
Experiment in all cases: NCI-60 one-dose screen, 48 h (100 = growth as untreated, 0 = no growth, -100 = all killed)
Conditions in all cases: 10 µM unless noted
[1] = test system: SK-MEL-2 melanoma
[2] = test system: EKVX NSCLC
[3] = test system: SN12C renal
[4] = test system: UO-31 renal
[5] = test system: TK-10 renal
[6] = test system: ACHN renal
[7] = test system: A498 renal
[8] = test system: CCRF-CEM leukemia
[9] = test system: MOLT-4 leukemia
[10] = test system: SR leukemia

| Compound | growth [1] | growth [2] | growth [3] | growth [4] | growth [5] | growth [6] | growth [7] | growth [8] | growth [9] | growth [10] |
| --- | --- | --- | --- | --- | --- | --- | --- | --- | --- | --- |
| CN1CCN(/C=C2\CC(C(=O)NCc3ccc(Cl)cc3Cl)NC2=O)CC1 (stereo not given) | 100% | 116% | 106% | 95% | 92.7% | 110% | 90.8% | 88% | 95.2% | 90.3% |
| C=C1C(=O)O[C@H]2[C@H]1CC/C(COC(=O)c1c[nH]c3ccccc13)=C\CC[C@@]1(C)O[C@@H]21 | -41.3% (active) | -73.3% (active) | -46.5% (active) | -97.6% (active) | -87% (active) | -77.8% (active) | -96.3% (active) | -0.836% (active) | -1.78% (active) | -9.87% (active) |
| Cc1nccc2c3ccc(OCc4cn(-c5ccccc5)nn4)cc3n(CCCc3ccccc3)c12 | 91.7% | 69.9% | 75.6% | 54.6% | 71.6% | 72% | 53.8% | 77.4% | 35.3% | 33.5% |
| O=C1CCC23OC(C(O)c4ccccc4N12)C1C(Br)=NOC13 (stereo not given) | 108% | 99.7% | 90.7% | 87.2% | 98.5% | 104% | 108% | 103% | 103% | 102% |
| COc1cc(NCC(=O)Nc2cc(Nc3cccc(C(F)(F)F)c3)ncn2)c(Cl)c(OC)c1Cl | 89.5% | 90.6% | 101% | 64.2% | 101% | 95.7% | 71.5% | 72.5% | 76.2% | 72.2% |
| COc1ccc(/C=C(/C(=O)N2CCN(Cc3ccccc3)CC2)c2cc(OC)c(OC)c(OC)c2)cc1O | 73.6% | 87.2% | 91.2% | 62.5% | 88.5% | 67.2% | 54.9% | 64.9% | 72.1% | 28% |
| COc1ccccc1C(=O)/C=C/c1cc2cccc(OC)c2[nH]c1=O | 20% | 7.34% (active) | -0.142% (active) | -48.6% (active) | 3.12% (active) | 4% (active) | -15% (active) | -4.86% (active) | 7.38% (active) | -1.87% (active) |
| CC(=O)c1ccc(NC(=O)CSc2nnc(-c3cc(-c4ccc(Cl)cc4)nc4ccccc34)o2)cc1 | 87.3% | 97.3% | 37.9% | 86.6% | 83.7% | 89.8% | 105% | 60.8% | 66.6% | 0.55% (active) |
| C[C@@H]1C(=O)[C@@H]2C[C@@H](O)[C@@H](O)C[C@]2(C)[C@H]2CC[C@@]3(C)C(=C12)CC[C@@H]3[C@@](C)(O)[C@H](O)CCC(C)(C)O | 108% | 113% | 104% | 89% | 95.9% | 117% | 67.2% | 89.5% | 87.3% | 97.4% |
| CN(C)CCCn1c2c(c3cc(-c4ccco4)ccc3c1=O)C(=O)c1ccccc1-2 | 117% | 81.4% | 51.9% | 51.6% | 66.3% | 48.5% | 93.7% | 36.2% | 10.9% | -40.2% (active) |
| Cc1c(Cl)cccc1NC(=O)c1sc2nc3c(cc2c1N)CCCCC3 | 48.5% | 42.2% | 44.9% | 55.2% | 65.6% | 62.5% | -3.71% (active) | 9.59% (active) | 14.4% | 12.8% |
| CCCS(=O)(=O)Nc1ccc(F)c(C(=O)c2c[nH]c3ncc(-c4ccc(OCCCC5CCCCN5)nc4)cc23)c1F (stereo not given) | 58.5% | 89.7% | 62.5% | 102% | 81.2% | 92.3% | 64.8% | 56.5% | 43.1% | 43.1% |
| COC(=O)c1nc(-c2ccccc2)oc1S(=O)(=O)n1nc(C)cc1N | 80.3% | 87.8% | 58.5% | 51.4% | 73.5% | -86.2% (active) | 99.9% | 9.2% (active) | 14.6% | 3.74% (active) |
| O=CN1N=C(c2ccc(F)cc2)CC1c1cccc(Nc2ccnc3cc(C(F)(F)F)ccc23)c1 (stereo not given) | 54.2% | 50.6% | 81% | 44.6% | 62.7% | 54.4% | 49.6% | 44.8% | 23.1% | 20.2% |
| CCOC(=O)c1c(C)nc2c(c1N)CC(=O)N2CCc1ccccc1 | 39.2% | 55.9% | 24.3% | 36.6% | -3.79% (active) | 34.2% | 11.9% | 9.62% (active) | 18.6% | 3.16% (active) |
| Oc1ccccc1-c1nc2c3ccccc3c3ccccc3c2o1 | 110% | 78.8% | 83% | 61% | 162% | 91.1% | 114% | 82.1% | 95.3% | 73.7% |
| COc1ccc2oc(=O)cc(-c3nc4ccc(N)cc4[nH]3)c2c1 | 89.5% | 82.2% | 92.4% | 44.9% | 96.5% | 79.9% | 61.5% | 108% | 73.4% | 76.1% |
| C=C1C(=O)O[C@H]2[C@H]1CC/C(COC(=O)NCc1nc3ccccc3[nH]1)=C\CC[C@@]1(C)O[C@@H]21 | 60.2% | 83% | 81.6% | 75.5% | 74.3% | 91.4% | 135% | 10.9% | 77.3% | 54.1% |
| Cc1c(Br)cccc1NC(=O)c1sc2nc3c(cc2c1N)CN(Cc1ccccc1)CC3 | 25.5% | 34.3% | 28.1% | 48.2% | 49.8% | 39.6% | -8.85% (active) | 3.86% (active) | 10.3% | 9.33% (active) |
| CC(C)(C#N)c1cc(F)cc(C(=O)Nc2cc(Nc3ncccc3-c3ncnc4nc[nH]c34)ccc2F)c1 | -12.8% (active) | 59.5% | 56.7% | 12.8% | 49% | 38.5% | -4.87% (active) | 38.9% | 29.2% | 35.5% |
| O=C(CN1N=C(c2ccc(F)cc2)CCC1=O)Nc1nc2ccccc2s1 | 92.7% | 24% | 40.2% | -84% (active) | 95.3% | -23.6% (active) | 97.8% | -72.1% (active) | 33.4% | -52.2% (active) |
| Sc1cccc2cccnc12 | 21.5% | 29.2% | 39.3% | 25.6% | 48.3% | 30.1% | 65.9% | 14.4% | 22.2% | 6.61% (active) |
| C#Cc1ccccc1NC(=O)c1sc2nc3c(cc2c1N)CCCCCC3 | 85.4% | 69.5% | 58.5% | 50.1% | 63.2% | 31.1% | 68.5% | 60.7% | 67.1% | 12.3% |
| C=C(C)[C@@H]1CC[C@]2(C(=O)OCCOCCOCC[P+](c3ccccc3)(c3ccccc3)c3ccccc3)CC[C@]3(C)[C@H](CC[C@@H]4[C@@]5(C)CC[C@H](OC(C)=O)C(C)(C)[C@@H]5CC[C@]43C)[C@@H]12 | -75.6% (active) | -74.8% (active) | -89.9% (active) | -95.1% (active) | -87.1% (active) | -96.7% (active) | -94% (active) | -41% (active) | -77.9% (active) | -49.2% (active) |
| COc1ccc(-c2cn(-c3ccc(Cl)cc3)c(=S)[nH]2)cc1OC | 46.9% | 74.7% | 74.3% | 85.4% | 72.8% | 67% | 94.4% | 84.4% | 77.8% | 22.3% |
| CNC(=O)c1cc(Oc2ccc3c(c2)sc2nc(-c4ccc(NC(C)=O)cc4)cn23)ccn1 | 45.2% | 54.7% | 52% | 43.9% | 61.4% | 52% | -6.27% (active) | 78.8% | 72.7% | 25.7% |
